# Legend:
# Assay in all cases: PBM binding z-score (relative to random genomic background probes); higher = stronger binding; sequences stand for … in GC…GCGATTGACAGCGTAGAATGAAGG
# [1] = system: RARb homodimer (NR concentration 270 nM)
# Method in brief: (§1)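 For binding z-scores, the reference was random background probes on custom Agilent 4×180K protein-binding microarrays. These arrays were incubated 1 h with ligand-free nuclear receptor dimers in PBS pH 7.4, 2% milk, 0.02% Triton X-100, 1 mM DTT, 0.2 mg/mL BSA and 0.4 mg/ml salmon testes DNA. Fluorescence was scanned after antibody detection of each partner (one per run) and regression-normalized.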
# [2] = system: RARg:RXRa (NR concentration 270 nM, RXRa partner concentration 90 nM)
# Method in brief: as §1
# [3] = system: RARg homodimer (NR concentration 270 nM)
# Method in brief: as §1
# [4] = system: RXRa DBDmut IVT, anti-RXR (DBD mutation: RXRa K156A/R161A, NR concentration 90 nM)
# Method in brief: as §1
# [5] = system: RXRa homodimer (NR concentration 180 nM)
# Method in brief: as §1
# [6] = system: THRa:RXRa (NR concentration 90 nM, RXRa partner concentration 90 nM)
# Method in brief: as §1
# [7] = system: THRa homodimer (NR concentration 90 nM)
# Method in brief: as §1
# [8] = system: VDR:RXRa (NR concentration 270 nM, RXRa partner concentration 90 nM)
# Method in brief: as §1
# [9] = system: VDR homodimer (NR concentration 270 nM)
# Method in brief: as §1
Sequence,PBM binding z-score [1],PBM binding z-score [2],PBM binding z-score [3],PBM binding z-score [4],PBM binding z-score [5],PBM binding z-score [6],PBM binding z-score [7],PBM binding z-score [8],PBM binding z-score [9]
GCGACTTGGGCAAAGCAGGTTACCATAAGGTTGG,-0.0673,-0.0478,-0.407,-0.506,0.218,1.39,-0.348,-0.467,-0.774
TCGAGCAGGTTAGGGGCATTCAGAATGGCGTCGA,0.54,0.286,0.148,-0.111,0.719,0.723,-0.36,0.187,0.474
AGAATAAGGTTACCAAAGATCAGGGAAACGCTTG,1.1,2.06,2,0.391,2.36,2.69,0.914,0.872,0.232
CGTCCCAGGTCAAAGGTCAGTGAAGAGATGACGG,5.2,7.98,7.02,2.62,9.93,4.99,2.8,6.07,2.7
CCTCGGAGAACAGAAGGTCAGAGCTGTCCGCTTT,2.93,2.11,1.99,0.355,2.01,1.77,-0.175,1.03,0.014
GCTGCCAGGTCAGGTTGGTCAGCTAACGGGTACG,2.65,2.55,3.29,0.47,1.5,2.51,1.16,1.03,0.33
TGAATGAGGTTATAACATCAGGGAACGTTGCAAA,-0.0288,1.33,0.791,0.901,2.09,1.78,-0.00143,1.11,0.537
TCATATAGGTAAAAGGTGCAAGTCGGTGTGGTAA,0.775,0.469,0.207,1.9,1.27,0.295,-0.18,1.09,0.772
GCATATAGGTAATACAAGGTGAAACTCCGATTGT,0.806,0.886,0.775,0.602,1.06,4.51,1.21,0.732,0.121
TAGCCTAGGTCATTCAGGGGCCAGTACAGAAAGC,3.28,5.87,4.35,1.94,2.7,3.4,0.784,3.33,1.56
ATATGTAGCTTACATCCGGGTCATTCAGGCTATG,1.78,1.48,1.02,0.735,1.9,2.87,2.3,2.82,2.18
ATATGTAGGTTACATCCGGGTCATTCAAGCTATG,2.89,3.76,2.1,1.48,3.24,3.88,2.61,4.17,2.99
CCTTGCGGGTCACTCCAGGTTATAGCATCGGAGT,2.74,3.99,3.63,1.43,3.78,4.98,0.573,3.51,1.2
ACAGACAGGTGATGGAGGTAACTCAGGCTATCAT,0.431,0.0912,0.339,-0.505,0.156,1.05,0.503,0.681,-0.164
CGAACTAGGTCATTGACAGCACAGTGAATAGTAA,2.36,3.46,4.03,2.29,2.47,2.31,0.694,2.15,1.08
ATCTCTAGGTAGAAGTTCAGTGAATCCCGAGGAT,1.2,0.74,0.979,0.251,0.602,0.355,-0.305,0.473,1.28
